Results: PubChem BioAssay AID1159580 (chemical genetic matrix, 2015)
Among all 5,500 compounds or so, about 2,000 (36%) were called active. Inconclusive results (about 18%) are left out. No stated cut-off is given here; in the data, active means normalized growth mostly below about 0.91 (no sharp cut-off); inconclusive means no clear call, values can overlap the other calls; inactive means mostly above about 0.92. The list shows a part of the results.

Experiment: chemical genetic growth profiling, strain panel (AID 1159580);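 further: tested at 20 µM; growth read once vehicle control cultures reached saturation at 30 °C; 1 = growth at the plate median or of vehicle wells; lower values mean less growth of the strain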
Settings: S. cerevisiae deletion strains, growth OD

Measured: normalized growth

NOCC(=O)O
inactive: locus YAL040C, strain CLN3, hits give low values 0.96 | locus YCL061C, strain MRC1 (second series), hits give low values 0.985 | locus YDR363W, strain ESC2, hits give low values 1.01 | locus YER002W, strain NOP16, hits give low values 0.997 | locus YGR229C, strain SMI1, hits give low values 0.979 | locus YJR075W, strain HOC1, hits give low values 1 | locus YNL128W, strain TEP1, hits give low values 0.977 | locus YNL175C, strain NOP13, hits give low values 1.01 | locus YNL197C, strain WHI3, hits give low values 0.993 | locus YNL224C, strain SQS1, hits give low values 1.04 | locus YNL322C, strain KRE1, hits give low values 0.998 | locus YOR083W, strain WHI5 (second series), hits give low values 0.993 | locus YPL055C, strain LGE1, hits give low values 0.999
